Data from article PMC4552634, “A New Set of Chemical Starting Points with Plasmodium falciparum Transmission-Blocking Potential for Antimalarial Drug Discovery” (PLoS ONE, 2015).
Where two headings read alike, the source gives them in different places. Hit rate of the full screen: of about 13,000 compounds, about 3,200 (25%) showed an effect of 50% or more. The list shows a part of the results.

Tested on: P. falciparum stage V gametocytes
Parameters: BacTiter-Glo ATP luminescence viability of purified stage V gametocytes in 384-well plates, per cent inhibition versus DMSO
Conditions: 48 h, 5 µM, inhibitor

| SMILES | % Inhibition [%] | % Inhibition (% Inhibition) [%] |
| --- | --- | --- |
| COc1ccc(N2CCN(CCCCNC(=O)c3ccc(NC(=O)c4ccc(OC(F)(F)F)cc4)cc3)CC2)c(OC)c1 [TCMDC-138149] | -10.77 | – |
| COc1cc(Cc2cnc(N)nc2N)c2c(c1OC)OC(C)C=C2 (centres unmarked) [TCMDC-137896] | 4.903 | – |
| CCCCCCCN1CCC(CCNc2ccnc3ccc(OC)cc23)CC1 [TCMDC-139197] | 97.49 | – |
| COc1ccc(-c2cnc(N)c(-c3nc4ccc(Br)cc4[nH]3)c2)cc1 [TCMDC-133074] | -6.966 | – |
| Cc1cc(C(=O)Nc2ccc3c(ccn3C3CCCN(Cc4ccc(C(F)(F)F)cc4F)CC3)c2)no1 (stereo not drawn) [TCMDC-135088] | 41.42 | – |
| COc1cccc(C=Cc2nc(=O)c3ccccc3o2)c1OC [TCMDC-124577] | 34.84 | – |
| COC(=O)Cn1c(C2CCN(CC3CCN(C(=O)/C=C/c4ccc(Cl)c(Cl)c4)CC3)CC2)nc2ccccc21 [TCMDC-140298] | 2.762 | – |
| O=C(NC1CC1)c1ccc(Cn2c(SCc3cccc([N+](=O)[O-])c3)nc3ccccc3c2=O)cc1 [TCMDC-123577] | 43.52 | – |
| COc1ccc2nccc([C@@H](O)CN3CCC(NCc4nc5c(cc4F)SCC(=O)N5)C(F)C3)c2c1 (some centres unmarked) [TCMDC-141681] | -15.96 | – |
| Cn1nc(-c2ccc(CN[C@@H]3CCc4ccc(O)cc43)cc2)c2cnc(NC3CCCC3)nc21 [TCMDC-135029] | -22.32 | – |
| CN1CCN(Cc2nc(-c3ccc4c(Nc5ccc(F)c(O)c5)ccnc4c3)cs2)CC1 [TCMDC-138439] | 95.29 | – |
| NC(=O)COc1cccc2c1CCN(CCN1CCC(NC(=O)c3ccc(-c4ccc(Cl)cc4)cc3)CC1)C2 [TCMDC-135479] | -28.95 | – |
| O=C(/C=C/c1ccc(Cl)c(Cl)c1)N1CCC(CN2CCC(Cc3nc4ccccc4[nH]3)CC2)CC1 [TCMDC-140119] | 26.7 | – |
| O=[N+]([O-])c1ccc(-n2nc(-c3cccnc3)n(Cc3ccco3)c2=S)c(Cl)c1 [TCMDC-135132] | 83.46 | – |
| Cc1cc(OCCCNc2nc(NCCc3ccc(O)cc3)nc(N3CCNCC3)n2)c(Cl)c(C)c1Cl [TCMDC-134048] | -28.15 | – |
| CCN(C1CCCCC1)S(=O)(=O)c1ccc(OC)c(N2CCN(C(=O)C(Cl)(Cl)Cl)CC2)c1 [TCMDC-139319] | 82.34 | – |
| CC(C)C[C@H](Nc1ccc(C#N)c2ccccc12)C(=O)N[C@@H]1CCCc2ccccc21 [TCMDC-136088] | 59.15 | – |
| FC(F)(F)COc1ccc(CCNCCCCNCCc2ccc(OCC(F)(F)F)c3ccccc23)c2ccccc12 [TCMDC-137282] | 101.8 | – |
| Oc1ccc2[nH]c(-c3cccc(F)c3)nc2c1CN1CCCC1 [TCMDC-136531] | -40.99 | – |
| O=C(Nc1ccc(-c2ccc(-c3nc4ccccc4[nH]3)s2)cc1)Nc1ccc(F)c(F)c1F [TCMDC-133236] | -3.503 | – |
| CCCCNC(=O)c1[nH]c2c(NC(=O)COc3ccccc3)cccc2c1-c1cccc(NC(=O)C(N)CO)c1 (stereo not drawn) [TCMDC-140060] | -98.74 | – |
| CCCCc1ccc(C(=O)Nc2ccc3nc(N4CCN(C)CC4)cc(C)c3c2)cc1 [TCMDC-125570] | -31.24 | – |

| SMILES | % Inhibition [%] | % Inhibition (% Inhibition) [%] |
| --- | --- | --- |
| CCN(CC)CCNc1ccnc2[nH]c3ccc(Cl)cc3c12 [TCMDC-131832] | 4.266 | – |
| CCOC(=O)c1ccc(NC(=O)N[C@@H](Cc2ccccc2)C(=O)NC2CCN(Cc3ccc(O)cc3)C2)cc1 (some centres unmarked) [TCMDC-140502] | -28.76 | – |
| CCCCCCCCn1c2c(c(=N)c3c1CCC3)CCC2 [TCMDC-125309] | 92.39 | – |
| COc1cc2nc(NCC3CCCO3)n3nc(-c4ccccc4)nc3c2cc1OC (centres unmarked) [TCMDC-125295] | -4.624 | – |
| COc1ccc2ncc(Cl)c(CCN3C[C@H](CNCc4ccc5c(n4)NC(=O)CS5)[C@H](O)C3)c2n1 [TCMDC-136241] | 10.16 | – |
| CN1CCCN(Cc2ccc(-c3cccc(NC(=O)c4ccc(Cl)cc4)c3)cc2)CC1 [TCMDC-132628] | 20.29 | – |
| O=C(c1cc2cccc([N+](=O)[O-])c2[nH]1)N1CCC(CCN2CCC(c3c[nH]c4ccccc34)CC2)CC1 [TCMDC-139880] | 92.61 | – |
| CC(C)(C)NC(=O)C(c1ccc(F)cc1)N(C(=O)c1ccc(CN2CCOCC2)o1)c1ccc(C2CCCCC2)cc1 (centres unmarked) [TCMDC-125562] | -47.12 | – |
| C[C@H](NC(=O)[C@H](CCCCNC(=O)OC(C)(C)C)NC(=O)OC(C)(C)c1ccc(-c2ccccc2)cc1)C(=O)OCc1ccccc1 [TCMDC-131396] | 15.4 | – |
| Cn1ccnc1S(=O)(=O)CCNCc1ccc(-c2ccc3ncnc(Nc4ccc(OCc5cccc(F)c5)c(Cl)c4)c3c2)o1 [TCMDC-138564] | 21.76 | – |
| Cn1nc(-c2ccc(NC(=O)Nc3cc(C(F)(F)F)cc(C(F)(F)F)c3)c(F)c2)c2cnc(NCCN3CCOCC3)nc21 [TCMDC-141560] | 5.577 | – |
| CCCCNC(=O)c1cc(CNC2CCCCC2)ccc1-c1cccc(CNCc2ccc(-c3ccccc3)cc2)c1 [TCMDC-139614] | 92.13 | – |
| CCOc1ccc(-c2noc(-c3c[nH]c4ccccc4c3=O)n2)cc1 [TCMDC-125156] | 27.36 | – |
| OCCN1CCN(Cc2ccc(-c3cccc(-c4nc5ccc(F)cc5[nH]4)c3)cc2)CC1 [TCMDC-133032] | -6.536 | – |
| C=C[C@H]1CN2CC[C@H]1C[C@H]2[C@H](O)c1ccnc2ccc(OC)cc12 [TCMDC-123484] | – | -1.615 |
| O=C(O)C(F)(F)F.c1cc(-c2ccc(CNC3CCOCC3)cc2)cc(-c2nc3ccccc3[nH]2)c1 [TCMDC-132572] | 48.89 | – |
| O=C(c1cc(C(=O)NCc2ccc(Cl)cc2)c(=O)n(Cc2ccc(Cl)cc2)c1)c1cc(Cl)ccc1O [TCMDC-124339] | -61.86 | – |
| O=C(NCCNc1ccnc(Nc2ccc(F)cc2)n1)Nc1ccc2c(c1)OCO2 [TCMDC-133641] | -26.39 | – |
| CCOc1ccc(C(=O)N2CCOC(CCN3CCC4(CCc5ccccc54)CC3)(c3ccc(Cl)c(Cl)c3)C2)cc1 (centres unmarked) [TCMDC-135339] | -28.45 | – |
| CC(CN1CCN(C)CC1)C(=O)Nc1cccc(-c2ccc(-c3nc4ccccc4[nH]3)s2)c1 (centres unmarked) [TCMDC-137142] | -55.57 | – |
| Cc1c(C)n(C2CCCCC2)c2ncnc(OC3CCN(CC(=O)NC4CC4)CC3)c12 [TCMDC-124853] | 15.8 | – |
| CCN(CC)CCN(Cc1ccc(-c2ccc(C(F)(F)F)cc2)cc1)C(=O)Cn1cc(Cc2cnn(C)c2)c(=O)n2nc(-c3ccccc3)cc12 [TCMDC-140690] | 119.2 | – |
